Consider 38 molecules from PubChem BioAssay (NCI).

SMILES strings stand for the structures. About 83,000 compounds went through this panel and 20% of them were active in at least one assay; those are over-represented in the sample as a whole.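 Cell lines were cultured in 96-well plates, exposed to a single compound concentration, and assessed for percent growth 48 hours later.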 Values without a mark were called inactive. Activity calls are given as the source filed them. The calls were made as follows: active = growth percent below 10; inactive = the rest.

The subject of this assay is U251 CNS. In words: NCI-60 one-dose screen, 48 h (100 = growth as untreated, 0 = no growth, -100 = all killed). The note with it: 10 µM unless noted.
Regarding `CCN(CC)CC#CCOC(=O)[C@]1(C)CCC[C@]2(C)[C@H]3C[C@H]4C(C(C)C)=C[C@]3(CC[C@H]21)[C@@H]1C(=O)CCC(=O)[C@@H]14`, the growth was 38.3%.

`CN1CCN(CC#CCOC(=O)CNC(=O)[C@]23CCC(C)(C)C[C@H]2C2=CC[C@@H]4[C@@]5(C)CC[C@H](O)C(C)(C)[C@@H]5CC[C@@]4(C)[C@]2(C)CC3)CC1`: the growth is 83.3%.

Turning to `Nc1cc(N)c(S(=O)(=O)O)cc1N=Nc1cc([N+](=O)[O-])ccc1O`, the growth is 100%.

For the molecule `COc1ccc2c(c1)Oc1nc(N)c(C#N)c(N)c1C2Sc1ccc(SC)cc1` (stereo not drawn), the growth is 13.9%.

Take `CO[C@@]12C=C[C@@]34CCC(=O)N3c3ccccc3[C@@H](O1)C4C2`: the growth is 99.7%.

For `COc1cc(NC(=O)Nc2cnc(Nc3ccc(N4CCOCC4)cc3)nc2Oc2ccc(F)cc2)cc(OC)c1`, the growth was 78.8%.

Regarding `C/C(=N/Nc1nc2ccccc2n1C)c1ccccn1`, the growth is 0.141% (active).

Turning to `Cc1cccc(C)c1NC(=O)CN(CC(C)C)CC(O)COc1ccccc1` (stereo not drawn), the growth was 99.7%.

Take `COC(=O)c1ccc2c(c1)NC(=O)[C@@H]1CCCN21`: the growth is 102%.

Regarding `O=C1c2ccccc2C(=O)c2c1oc1c2c(=O)[nH]c2ccc(Cl)cc21`, the growth is -77.5% (active).

As to `COc1cc(NC(=O)Nc2cnc(Nc3ccc(N4CCOCC4)cc3)nc2Oc2ccc(C(F)(F)F)cc2)cc(OC)c1`, the growth is 97.3%.

Take `COc1ccc(C(=O)c2cc(F)c(F)c(OC)c2F)cc1OC(=O)CCl`: the growth is 31.3%.

With `Nc1c(C(=O)Nc2cccc3ccccc23)sc2nc3c(cc12)CCCCC3`, the growth was 16.8%.

Regarding `O=c1[nH]c2ccccc2cc1-c1nc2ccncc2[nH]1`, the growth was 83.7%.

Consider `C=C1C(=O)O[C@H]2[C@H]1CC/C(COC(=O)NCc1nc3ccccc3[nH]1)=C\CC[C@@]1(C)O[C@@H]21`, for which the growth was 92.9%.

Consider `Cc1cccc(C)c1NCc1nnc(-c2ccco2)o1`, for which the growth was 96.9%.

Take `Nc1c(C(=O)Nc2ccccn2)sc2nc3c(cc12)CCCC3`: the growth was 33.2%.

Turning to `Cc1c(Cl)cccc1NC(=O)c1sc2nc3c(cc2c1N)CCCCC3`, the growth is 24.2%.

In the case of `CCSc1nc(Cl)c(C#N)c(-c2ccc(F)cc2)n1`, the growth is 91.6%.

On to `CCc1n(Cc2ccc3ccccc3c2)c2ccccc2[n+]1Cc1ccc2ccccc2c1`, for which the growth is 34.4%.

Take `NC(=O)CN1C(=O)c2ccccc2C1=O`: the growth is 103%.

Turning to `O=C1C(=O)c2c(nc3ccc(C(F)(F)F)cn23)-c2ccccc21`, the growth is -96% (active).

For the molecule `COc1cccc(NC(=O)Nc2ccc(Nc3ncnc4[nH]c(C)c(C)c34)cc2)c1`, the growth was 90.3%.

As for `NC(=O)c1ccc2nc3c(n2c1)C(=O)C(=O)c1ccccc1-3`, the growth is -98.6% (active).

Take `O=C(O)c1cc(N=Nc2ccc(-c3ccc(N=Nc4c(S(=O)(=O)O)cc5ccc(Nc6ccccc6)cc5c4O)cc3)cc2)ccc1O`: the growth is 103%.

Regarding `C=C1C(=O)O[C@H]2[C@H]1CCC(/C=N/c1ncc(Br)cc1N)=C\CC[C@@]1(C)O[C@@H]21`, the growth is 47.9%.

Take `Cc1nc2sc(C(=O)Nc3ccccc3Cl)c(N)c2cc1C(C)O` (stereo not drawn): the growth was 66.5%.

For the molecule `COc1ccc(/C=C/C(=O)c2ccc(NC(=O)CSc3nnc(-c4ccc(OC)c(OC)c4)n3-c3ccccc3)cc2)cc1`, the growth was -9.68% (active).

Turning to `O=c1c2ccccc2n(CC(O)CN2CCCC2)c2c(Br)cccc12` (stereo not drawn), the growth was 98.8%.

Regarding `O=C(CCCCCCCCC(=O)Nc1cccc(C2=NCCN2)c1)Nc1cccc(C2=NCCN2)c1`, the growth is 91.7%.

`Cc1ccc(C(=O)/C(=C/c2ccc([N+](=O)[O-])cc2)S(=O)Cc2ccccc2)cc1` (stereo not drawn): the growth was 13.4%.

`COc1ccc(-c2nc(C#N)c(NCC(c3ccc(Cl)cc3)N3CCCCC3)o2)cc1` (stereo not drawn): the growth is 96%.

In the case of `O=C1CC(c2ccc(O)c(O)c2)Oc2cc(O)c([C@@H]3O[C@H](CO)[C@@H](O)[C@H](O)[C@H]3O)c(O)c21` (stereo partly drawn), the growth was 98.1%.

For `CCCn1c2cc(OCc3cn(-c4ccc(Cl)cc4)nn3)ccc2c2ccnc(C)c21`, the growth is 47.5%.

Turning to `COc1ccccc1C(=O)/C=C/c1cc2cccc(OC)c2[nH]c1=O`, the growth is -55.7% (active).

With `O=[N+]([O-])c1ccc(N=Nc2c(O)c(N=Nc3cc([N+](=O)[O-])cc([N+](=O)[O-])c3O)cc(N=Nc3cc(S(=O)(=O)O)cc4cc(S(=O)(=O)O)cc(O)c34)c2O)cc1`, the growth is 105%.

In the case of `COc1cc(N=Nc2cc(S(=O)(=O)O)cc3cc(S(=O)(=O)O)cc(O)c23)c(C)cc1N=Nc1c(S(=O)(=O)O)cc2cc(Nc3ccccc3)ccc2c1O`, the growth is 109%.

For `C=C1C(=O)O[C@H]2[C@H]1CC/C(COC(=O)/C=C/c1cccnc1)=C\CC[C@@]1(C)O[C@@H]21`, the growth is 57.7%.
